From PubChem BioAssay (Tox21)
Results filed as inconclusive are left out. Calls of active or inactive are those of the source. Unless noted, calls follow the shape of the full dose curve.

Experiments:
[1] = Nuclear factor erythroid 2-related factor 2/antioxidant responsive element (Nrf2/ARE) small molecule agonists: qHTS cell viability counter screen in human keratinocytes (AID 1919968; active = well fitted cell-killing curve with a large enough effect in the repeat runs; also: nearly all actives have a fitted effect of over 55% in size)
In short: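 Stably transfected HaCaT (KeratinoSens), 1,500/well. Test agents in DMSO were applied for 23 h, 37 C/5% CO2. CellTiter-Fluor was incubated 1 h before the fluorescence read.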

[2] = Nuclear factor erythroid 2-related factor 2/antioxidant responsive element (Nrf2/ARE) small molecule agonists: luciferase reporter gene qHTS assay in human keratinocytes (AID 1919969); also: nearly all actives have a fitted effect of over 35% in size
[3] = target: Gonadotropin-releasing hormone receptor (Homo sapiens) (UniProt P30968); experiment: Human gonadotropin-releasing hormone receptor (GnRHR) small molecule agonists, calcium flux assay in GnRHR-HEK293 cells (AID 1920063); also: nearly all actives have a fitted effect of over 35% in size
Sequence of Gonadotropin-releasing hormone receptor (Homo sapiens) (P30968 whole entry, looked up): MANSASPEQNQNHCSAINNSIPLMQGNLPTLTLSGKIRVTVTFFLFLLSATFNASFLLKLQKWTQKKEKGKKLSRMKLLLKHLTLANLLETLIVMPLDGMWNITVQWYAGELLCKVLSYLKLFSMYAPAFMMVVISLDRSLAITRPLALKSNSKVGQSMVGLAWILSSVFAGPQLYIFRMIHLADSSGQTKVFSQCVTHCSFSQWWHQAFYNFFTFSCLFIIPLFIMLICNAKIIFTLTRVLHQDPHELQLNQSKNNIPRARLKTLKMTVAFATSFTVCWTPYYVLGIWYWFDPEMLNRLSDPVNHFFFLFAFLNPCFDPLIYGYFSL
In short: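 Stable human GnRHR HEK293 line. 18 h plating, then calcium dye for 1 h at 37 C. Agonist-mode compound addition from DMSO stocks; fluorescence monitored 3 min.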

[4] = G protein-coupled receptor (GPCR) small molecule agonists, calcium flux assay: HEK293 wild type cell line counter screen (AID 1920065)
In short: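 Following 18 h incubation at 37 C/5% CO2, plates got calcium dye for 1 h; compounds, ATP or DMSO were then pinned in and fluorescence followed kinetically (480/540 nm).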

[5] = p53 small molecule agonists, cell-based qHTS assay with human liver microsomes (AID 1963577);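 also: p53 response element beta-lactamase reporter cells with liver microsomes plus NADPH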
In short: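 Steps: plate p53RE-bla cells, incubate 5 h at 37 C; add compound in DMSO; add microsomes (0.5 mg/mL final) and NADPH (0.5 mg/mL final); incubate 16 h at 37 C; add LiveBLAzer, 2 h RT; read fluorescence.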

[6] = p53 small molecule agonists, cell-based qHTS assay with rat liver microsomes (AID 1963578)
In short: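 Metabolic activation is supplied by rat liver microsomes with NADPH (each 0.5 mg/mL final). p53RE-bla cells incubate with compound 16 h at 37 C; reporter activity is measured by LiveBLAzer fluorescence.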

[7] = p53 small molecule agonists, cell-based qHTS assay with human liver microsomes: qHTS cell viability counter screen (AID 1963579); also: nearly all actives have a fitted effect of over 45% in size
In short: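 After the 460/530 nm beta-lactamase read, CellTiter-Glo was added to the same wells and luminescence measured after 30 min at room temperature, giving viability of p53RE-bla cells treated 16 h with compounds plus microsomes and NADPH.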

[8] = p53 small molecule agonists, cell-based qHTS assay with rat liver microsomes: qHTS cell viability counter screen (AID 1963580); also: nearly all actives have a fitted effect of over 45% in size
In short: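 Rat liver microsome (0.5 mg/mL final) and NADPH (0.5 mg/mL final) co-incubation with compounds for 16 h at 37 C on HCT-116 p53RE-bla cells; cytotoxicity taken from intracellular ATP luminescence.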

[9] = target: 5-hydroxytryptamine receptor 2A (Homo sapiens) (UniProt P28223); experiment: 5-hydroxytryptamine receptor 2A (HTR2A) small molecule antagonists, cell-based qHTS assay (AID 1963586); also: nearly all actives have a fitted effect of over 45% in size; also: potency is read from the fitted curve at half-maximal effect
Sequence of 5-hydroxytryptamine receptor 2A (Homo sapiens) (P28223 whole entry, looked up): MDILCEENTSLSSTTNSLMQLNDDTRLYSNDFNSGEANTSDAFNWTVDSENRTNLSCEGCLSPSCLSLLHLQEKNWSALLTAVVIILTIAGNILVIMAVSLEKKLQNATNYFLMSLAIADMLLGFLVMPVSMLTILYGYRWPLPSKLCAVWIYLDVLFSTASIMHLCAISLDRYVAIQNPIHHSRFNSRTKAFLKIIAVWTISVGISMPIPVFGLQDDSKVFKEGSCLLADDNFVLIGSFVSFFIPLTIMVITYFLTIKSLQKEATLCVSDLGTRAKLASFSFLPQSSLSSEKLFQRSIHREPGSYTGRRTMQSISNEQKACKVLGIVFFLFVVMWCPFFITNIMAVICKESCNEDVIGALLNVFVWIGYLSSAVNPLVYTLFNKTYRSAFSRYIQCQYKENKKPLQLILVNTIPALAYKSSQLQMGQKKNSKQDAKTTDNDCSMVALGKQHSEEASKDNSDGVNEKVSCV
In short: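 CHO cells stably expressing human HTR2A were plated for 18 h at 37 C, then loaded with calcium dye for 1 h. Compounds were preincubated 5 min at room temperature before DOI (4 nM solution) was added. Kinetic fluorescence was read for 3 min.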

[10] = target: 5-hydroxytryptamine receptor 2A (Homo sapiens) (UniProt P28223); experiment: 5-hydroxytryptamine receptor 2A (HTR2A) small molecule agonists, cell-based qHTS assay (AID 1963587); also: nearly all actives have a fitted effect of over 30% in size
In short: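 Kinetic calcium-flux fluorescence (2 min, 1 sec intervals) after compound addition in agonist mode. HTR2A-CHO cells were cultured 18 h, then dye-loaded 1 h at 37 C.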

[11] = target: Muscarinic acetylcholine receptor M1 (Homo sapiens) (UniProt P11229); experiment: Cholinergic receptor muscarinic 1 (CHRM1) small molecule antagonists, cell-based qHTS assay (AID 1963588); also: nearly all actives have a fitted effect of over 40% in size; also: potency is read from the fitted curve at half-maximal effect
Sequence of Muscarinic acetylcholine receptor M1 (Homo sapiens) (P11229 whole entry, looked up): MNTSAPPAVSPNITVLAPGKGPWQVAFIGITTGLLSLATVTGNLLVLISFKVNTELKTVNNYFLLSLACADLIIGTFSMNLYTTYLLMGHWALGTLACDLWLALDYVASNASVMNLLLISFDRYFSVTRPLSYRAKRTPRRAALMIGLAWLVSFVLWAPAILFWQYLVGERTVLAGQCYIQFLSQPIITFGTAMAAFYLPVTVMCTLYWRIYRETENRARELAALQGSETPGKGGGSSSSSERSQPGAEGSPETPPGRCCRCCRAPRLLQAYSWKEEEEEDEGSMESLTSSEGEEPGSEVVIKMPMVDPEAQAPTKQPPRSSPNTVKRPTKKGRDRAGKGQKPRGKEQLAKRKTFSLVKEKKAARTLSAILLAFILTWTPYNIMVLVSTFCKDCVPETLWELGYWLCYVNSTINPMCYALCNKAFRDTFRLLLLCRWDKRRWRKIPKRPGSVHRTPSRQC
In short: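 Compounds were tested at 15 concentrations in three independent runs. Dye-loaded CHRM1-CHO cells were exposed 5 min at room temperature before stimulation by acetylcholine added at 50nM. Intracellular calcium was read kinetically on FDSS for 3 min.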

[12] = target: Muscarinic acetylcholine receptor M1 (Homo sapiens) (UniProt P11229); experiment: Cholinergic receptor muscarinic 1 (CHRM1) small molecule agonists, cell-based qHTS assay (AID 1963589); also: nearly all actives have a fitted effect of over 35% in size
In short: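 Kinetic fluorescence (1 s intervals) of calcium-sensitive dye in human M1 CHO cells after compound addition; cells pre-incubated 18 h at 37 C/5% CO2 and dye-loaded 1 h.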

[13] = cAMP Responsive Elements (CRE) small molecule agonists, cell-based qHTS assay (AID 1963590)
In short: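 Test agents in DMSO were incubated 3 h at 37 C/5% CO2 with CRE-bla HEK 293T cells seeded 18 h earlier; LiveBLAzer B/G FRET substrate was added and read after 2 h at room temperature.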

[14] = cAMP Responsive Elements (CRE) small molecule antagonists, cell-based qHTS assay (AID 1963591; active = well fitted inhibition curve with a large enough effect in the signal ratio in the repeat runs, not every such curve was filed as active; the % refers to the signal ratio)
In short: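 Reporter line CRE-bla HEK 293T in dialyzed-FBS DMEM; cells preincubated 18 h, treated 3 h with compound plus NKH477 (0.25 uM final); LiveBLAzer FRET, 2 h RT.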

[15] = target: Beta-2 adrenergic receptor (Homo sapiens) (UniProt P07550); experiment: Adrenergic beta2 receptor (ADRB2) small molecule antagonists, cell-based qHTS assay (AID 1963592); also: series mostly up to about 92 µM; nearly all actives have a fitted effect of over 50% in size
Sequence of Beta-2 adrenergic receptor (Homo sapiens) (P07550 whole entry, looked up): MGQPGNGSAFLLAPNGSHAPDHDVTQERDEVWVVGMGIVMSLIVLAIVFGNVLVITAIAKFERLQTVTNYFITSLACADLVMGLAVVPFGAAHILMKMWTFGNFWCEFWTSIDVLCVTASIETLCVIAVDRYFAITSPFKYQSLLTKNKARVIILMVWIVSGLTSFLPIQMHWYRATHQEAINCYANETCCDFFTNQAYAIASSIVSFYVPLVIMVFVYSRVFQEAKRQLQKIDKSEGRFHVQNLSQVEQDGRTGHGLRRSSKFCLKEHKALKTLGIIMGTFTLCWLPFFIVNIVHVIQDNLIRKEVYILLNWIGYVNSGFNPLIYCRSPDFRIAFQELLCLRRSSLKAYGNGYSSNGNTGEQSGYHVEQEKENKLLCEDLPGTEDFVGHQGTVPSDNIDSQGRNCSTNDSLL
In short: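 Assay format: CHO-ADRB2 cells, 18-20hr seeding at 37C/5% CO2, then compound plus 1nM isoproterenol agonist mix for 0.5hr RT. Homogeneous time-resolved fluorescence cAMP detection after 1hr, expressed as 665/615 nm ratio.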

[16] = target: D(2) dopamine receptor (Homo sapiens) (UniProt P14416); experiment: Dopamine D2 receptor (DRD2) small molecule agonists, cell-based qHTS assay (AID 1963594); also: nearly all actives have a fitted effect of over 35% in size
Sequence of D(2) dopamine receptor (Homo sapiens) (P14416 whole entry, looked up): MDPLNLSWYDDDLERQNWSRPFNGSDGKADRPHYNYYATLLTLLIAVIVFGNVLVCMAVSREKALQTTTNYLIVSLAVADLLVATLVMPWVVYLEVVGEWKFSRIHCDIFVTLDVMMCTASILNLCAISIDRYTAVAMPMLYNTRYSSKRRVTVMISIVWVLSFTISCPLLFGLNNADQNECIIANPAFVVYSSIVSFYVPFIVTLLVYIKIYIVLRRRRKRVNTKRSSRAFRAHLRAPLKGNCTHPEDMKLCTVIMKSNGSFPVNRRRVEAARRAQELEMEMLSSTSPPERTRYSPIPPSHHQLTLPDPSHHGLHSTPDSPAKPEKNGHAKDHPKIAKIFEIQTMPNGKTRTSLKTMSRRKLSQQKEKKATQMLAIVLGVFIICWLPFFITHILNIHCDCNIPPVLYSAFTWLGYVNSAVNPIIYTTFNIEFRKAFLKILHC
In short: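 cAMP accumulation in DRD2-HEK293 cells measured by HTRF after 1 h detection; compounds added 10 min before NKH477 (200nM […]) forskolin-analogue stimulation, 30 min at room temperature, with Ro20-1724 present at 0.1 mM final.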

[17] = target: D(2) dopamine receptor (Homo sapiens) (UniProt P14416); experiment: Dopamine D2 receptor (DRD2) small molecule antagonists, cell-based qHTS assay (AID 1963595; active = well fitted inhibition curve with a large enough effect in the signal ratio in the repeat runs, with a control signal flat; the % refers to the signal ratio)
In short: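 In this cell-based antagonist screen, compounds act for 10 min at room temperature before a 30 min challenge with 12 nM quinpirole and 200 nM NKH477. cAMP is quantified by HTRF competition in DRD2-HEK293 cells containing 0.1 mM Ro20-1724.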

[18] = p53 small molecule agonists, cell-based qHTS assay: qHTS cell viability counter screen (AID 1963581); also: nearly all actives have a fitted effect of over 45% in size
In short: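 qHTS counter screen: 16 h compound exposure at 37 C of p53RE-bla HCT-116 cells (4,000 per well, seeded 5 h prior), cell viability by ATP luminescence.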

[19] = p53 small molecule agonists, cell-based qHTS assay (AID 1963582; active = well fitted activation curve with a large enough effect in the signal ratio in the repeat runs, not every such curve was filed as active; the % refers to the signal ratio)
In short: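 Measured: fluorescence from cleaved LiveBLAzer substrate. System: p53RE-bla cells, 16 h compound treatment at 37 C, 2 h substrate step at room temperature.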
% is scaled to controls: 0 for no effect and ±100 for the full control effect.

Cc1occc(=O)c1OC(=O)C(C)C
inactive: Potency [1] | Potency [2] | Potency [3] | outcome [4] | Potency [5] | Potency [6] | Potency [7] | Potency [8] | Potency [9] | Potency [10] | Potency [11] | Potency [12] | Potency [13] | Potency [14] | Potency [15] | Potency [16] | Potency [17]

CC[C@H](NC(=O)c1cc(F)ccc1NS(=O)(=O)c1cccc2cccnc12)c1ccccc1
inactive: Potency [1] | Potency [2] | Potency [3] | outcome [4] | Potency [5] | Potency [6] | Potency [7] | Potency [8] | Potency [18] | Potency [9] | Potency [10] | Potency [11] | Potency [12] | Potency [17]

Nc1cc(C(=O)O)c(O)c(S(=O)(=O)O)c1
inactive: Potency [1] | Potency [2] | Potency [3] | outcome [4] | Potency [5] | Potency [6] | Potency [8] | Potency [18] | Potency [19] | Potency [9] | Potency [10] | Potency [12] | Potency [13] | Potency [14] | Potency [15] | Potency [16] | Potency [17]

CCCCc1ccc(N)cc1
inactive: Potency [1] | Potency [2] | Potency [3] | outcome [4] | Potency [5] | Potency [6] | Potency [7] | Potency [8] | Potency [18] | Potency [9] | Potency [10] | Potency [11] | Potency [13] | Potency [14] | Potency [15] | Potency [16] | Potency [17]

CN(CCOc1ccc(NS(C)(=O)=O)cc1)CCc1ccc(NS(C)(=O)=O)cc1
active: Potency [11] 8.18 µM
inactive: Potency [1] | Potency [2] | Potency [3] | outcome [4] | Potency [5] | Potency [6] | Potency [8] | Potency [18] | Potency [9] | Potency [10] | Potency [12] | Potency [13] | Potency [14] | Potency [15] | Potency [16] | Potency [17]

C1COC(NC(C2CC2)C2CC2)=N1
inactive: Potency [1] | Potency [2] | Potency [3] | outcome [4] | Potency [5] | Potency [6] | Potency [7] | Potency [8] | Potency [18] | Potency [10] | Potency [11] | Potency [12] | Potency [13] | Potency [15] | Potency [16] | Potency [17]

CCNC(=O)NCCCOc1cccc(CN2CCCCC2)c1
inactive: Potency [1] | Potency [2] | Potency [3] | outcome [4] | Potency [5] | Potency [6] | Potency [7] | Potency [8] | Potency [9] | Potency [10] | Potency [11] | Potency [12] | Potency [13] | Potency [14] | Potency [15] | Potency [16] | Potency [17]

O=C1CCC(C2CCCCC2)CC1
inactive: Potency [1] | Potency [2] | Potency [3] | outcome [4] | Potency [5] | Potency [6] | Potency [8] | Potency [18] | Potency [9] | Potency [10] | Potency [11] | Potency [12] | Potency [13] | Potency [14] | Potency [16] | Potency [17]

FC(F)(F)C(F)(F)C(F)(F)C(F)(F)C(F)(F)C(F)(F)C(F)(F)C(F)(F)C(F)(F)C(F)(F)F
inactive: activity change, negative = cytotoxicity [1] 2.36% [at 8.39 µM] | activity, positive = activation [2] -2.47% [at 8.39 µM] | activity change [3] 0.129% [at 5.22 µM, hits give high values] | activation [4] -1.63% [at 5.23 µM] | activation [5] 0.0412% [at 5.99 µM] | activation [6] -3.19% [at 5.99 µM] | activity change, negative = cytotoxicity [7] 2.89% [at 5.99 µM] | activity change, negative = cytotoxicity [8] -0.558% [at 5.99 µM] | activation [19] -0.0202% [at 5.99 µM] | activity, negative = inhibition [9] -16.5% [at 5.62 µM] | activation [10] 9.84% [at 7.02 µM] | activity, negative = inhibition [11] 8.35% [at 5.58 µM] | activation [12] -0.0294% [at 6.97 µM] | activation [13] -1.41% [at 8.39 µM] | activity change, negative = inhibition [14] -8.96% [at 8.39 µM] | activity change, negative = inhibition [15] 4.67% [at 8.39 µM] | activation [16] -0.702% [at 8.39 µM] | activity change, negative = inhibition [17] 10.1% [at 8.38 µM]

Cc1ccc2nc(N)[nH]c(=O)c2c1Sc1ccncc1
inactive: Potency [1] | Potency [2] | Potency [3] | outcome [4] | Potency [5] | Potency [6] | Potency [7] | Potency [18] | Potency [9] | Potency [10] | Potency [11] | Potency [12] | Potency [13] | Potency [14] | Potency [15] | Potency [16] | Potency [17]

C=C[Si](C)(C)O[Si](C)(C)C=C
inactive: Potency [1] | Potency [2] | Potency [3] | outcome [4] | Potency [5] | Potency [6] | Potency [7] | Potency [8] | Potency [18] | Potency [9] | Potency [10] | Potency [11] | Potency [13] | Potency [14] | Potency [15]

C=CCCCCCCCCC(=O)OCC
inactive: Potency [1] | Potency [2] | Potency [3] | outcome [4] | Potency [5] | Potency [6] | Potency [7] | Potency [18] | Potency [19] | Potency [9] | Potency [10] | Potency [12] | Potency [13] | Potency [14] | Potency [15] | Potency [16]

CCNC(=O)N1CCN(CCCC(c2ccc(F)cc2)c2ccc(F)cc2)CC1
inactive: Potency [1] | Potency [2] | Potency [3] | outcome [4] | Potency [5] | Potency [6] | Potency [7] | Potency [8] | Potency [18] | Potency [10] | Potency [12] | Potency [13] | Potency [15] | Potency [16]
active: Potency [9] 0.23 µM

CC(=O)OC1CCCCC1
inactive: Potency [1] | Potency [2] | Potency [3] | outcome [4] | Potency [5] | Potency [6] | Potency [8] | Potency [18] | Potency [19] | Potency [10] | Potency [11] | Potency [12] | Potency [13] | Potency [14] | Potency [15] | Potency [16] | Potency [17]

COc1ccc(C(=O)Nc2nc3ccccc3c(NCc3ccccc3)c2C#N)cc1
inactive: Potency [1] | Potency [2] | Potency [3] | outcome [4] | Potency [5] | Potency [6] | Potency [8] | Potency [18] | Potency [19] | Potency [9] | Potency [10] | Potency [11] | Potency [12] | Potency [16] | Potency [17]
